These results are taken from PubChem BioAssay (NCATS).

Molecules are shown by their SMILES. Inconclusive results are not listed. A call without a number means that no potency is given here. Calls of active or inactive are those of the source. Calls come from the whole dose curve; as a rule, active = well fitted cell-killing curve with a large enough effect; inconclusive = small, poorly fitted or top-dose-only effect; inactive = flat fitted curve, though single readings scatter.

A short description of this assay: qHTS of pediatric cancer cell lines to identify multiple opportunities for drug repurposing: Primary screen for Rh18 cells (AID 1347102). Note: nearly all actives have a fitted effect of over 65% in size. The note with it: Rh18 rhabdomyosarcoma viability, CellTiter-Glo luminescence, 48 h; series mostly up to 46 µM. The text has this:
Drug repurposing or repositioning has been offered as a strategy for drug development in oncology programs. This approach has special potential for childhood cancers and other rare or orphan diseases, where the expected return on new drug development has been a disincentive to pharmaceuticals.
In this project we exploit the poly-pharmacology of drugs to discover new indications via phenotypic screening of a panel of 19 well-characterized cell lines derived from solid tumors seen in children and adolescents. The goal is to identify approved drugs with previously unrecognized anticancer properties that has the potential to reveal new mechanisms and biological processes involved in carcinogenesis or drug resistance. We employed a titration-based paradigm (quantitative high-throughput screening or qHTS), where all compounds were tested at multiple concentrations for their effect on cell viability. Concentration-response curves (CRCs) were derived directly from the primary screen, and both potency and efficacy values were used to identify compounds with robust bioactivity profiles. We screened the NIH Chemical Genomics Center (NCGC) Pharmaceutical Collection (NPC) and Mechanism Interrogation Plate (MIPE) small molecule collections of approved and investigational compounds against these cell lines; and measured metabolically active cells after 48 hours of compound treatment as a proxy for cell viability.
Assay Submitter: Nathalia J. Martinez, National Center for Advancing Translational Sciences, National Institutes of Health, Rockville, MD, USA; email: natalia.martinez@nih.gov
[1] Shen, M et al. Quantitative high-throughput phenotypic screening of pediatric cancer cell lines identifies multiple opportunities for drug repurposing. Oncotarget 2017 Dec 19;9(4):4758-4772. PMID 29435139.
The cells were obtained from University of North Carolina (UNC), Pediatric Preclinical Testing Program (PPT), and Coriell Institute (CI).
qHTS cell viability assay:
Cells were assayed in growth media at a density of 500-1,000 cells/well. Five microliters of cells were dispensed into 1,536-well, white, solid-bottom, TC-treated plates (Greiner Bio One) using a multidrop dispenser and incubated at 37 degrees C, 5% CO2, under a humidified atmosphere for 5 hours. Twenty-three nanoliters of compounds and controls (neutral control DMSO or positive control bortezomib at final concentration of 2.3 µM) were subsequently transferred by Kalypsys pintool. For primary screens, the MIPE collection was tested at 11-point dilutions (final concentrations range from 0.78 nM to 46 µM) and the NPC collection at 8-point dilutions (final concentrations range from 0.59 nM to 46 µM). Compounds tested in follow-up screens were assayed at 11-point dilutions. Cells were incubated for 48 hours, followed by addition of 3 µL of CellTiter-Glo (Promega). After a 15 min incubation at room temperature, samples were analyzed for luminescence intensity using a ViewLux High-throughput CCD imager equipped with clear filters.
Regarding `C[C@H]1C[C@H]2[C@@H]3CCC4=CC(=O)C=C[C@]4(C)[C@H]3C(=O)C[C@]2(C)[C@@]1(O)C(=O)CO`, the Potency entry is “inactive”.

In the case of `Nc1c[n+](N2CCOCC2)no1`, the Potency result is “inactive”.

With `CC(=O)N1CCN(c2ccc(O)cc2)CC1`, the Potency result was “inactive”.

Regarding `O=C1CC(c2ccc(Cl)cc2)CC(=O)N1`, the Potency result was “inactive”.

With `Oc1ccccc1`, the Potency entry is “inactive”.

With `CN=C(N)NC(=O)Nc1c(C)cccc1C`, the Potency entry is “inactive”.

In the case of `Cc1ncc([N+](=O)[O-])n1C`, the Potency entry is “inactive”.

On to `CC1c2ccccc2CN1NC(=O)c1ccc(Cl)c(S(N)(=O)=O)c1` (stereo not given), for which the Potency result is “inactive”.

Turning to `CCCC(=O)O[C@]1(C(=O)COC(=O)CC)CC[C@H]2[C@@H]3CCC4=CC(=O)CC[C@]4(C)[C@H]3[C@@H](O)C[C@@]21C`, the Potency entry was “inactive”.

Consider `NS(=O)(=O)c1cc2c(cc1Cl)CN(C1CCCCC1)C2=O`, for which the Potency result is “inactive”.

In the case of `CC(C(=O)O)c1ccc(/C=C2\CCCCC2=O)cc1` (stereo not given), the Potency entry was “inactive”.

In the case of `C[N+]1(CC2COC(c3ccccc3)(c3ccccc3)O2)CCCCC1` (stereo not given), the Potency result is “inactive”.

`Cc1cnc(NS(=O)(=O)c2ccc(N)cc2)nc1`: the Potency result is “inactive”.

On to `CCN(CC)CC(=O)OCC(=O)[C@@]1(O)CC[C@H]2[C@@H]3CCC4=CC(=O)CC[C@]4(C)[C@H]3[C@@H](O)C[C@@]21C`, for which the Potency result is “inactive”.

As for `CCc1cccc2c(CCO)c[nH]c12`, the Potency result was “inactive”.

Take `CC1(C)O[C@@H]2C[C@H]3[C@@H]4C[C@H](F)C5=CC(=O)C=C[C@]5(C)[C@@]4(F)[C@@H](O)C[C@]3(C)[C@]2(C(=O)CO)O1`: the Potency entry is “inactive”.

Take `CCc1cc(S(=O)(=O)O)c2cc(C(C)C)cccc1-2`: the Potency entry is “inactive”.

On to `CC(=O)Nc1c(I)c(NC(C)=O)c(I)c(C(=O)O)c1I`, for which the Potency result is “inactive”.

As for `CCCCCOc1ccccc1/C(=C\SC)n1ccnc1`, the Potency result was “inactive”.

As to `CC(=O)N(c1onc(C)c1C)S(=O)(=O)c1ccc(N)cc1`, the Potency entry is “inactive”.

`CC1CCCCN1CCCOC(=O)c1ccc(OC2CCCCC2)cc1` (stereo not given): the Potency entry was “inactive”.

`COc1ccc(-n2nc(CCC(=O)N(C)O)cc2-c2ccc(Cl)cc2)cc1`: the Potency result was “inactive”.

Consider `CCCCC(=O)OCC(=O)[C@H]1[C@H](C)C[C@H]2[C@@H]3C[C@H](F)C4=CC(=O)C=C[C@]4(C)[C@@]3(F)[C@@H](O)C[C@@]21C`, for which the Potency result was “inactive”.

On to `[O-][n+]1cccc(/C(Cl)=N/OC[C@@H](O)CN2CCCCC2)c1`, for which the Potency result is “inactive”.

Turning to `C[C@]12CCC(=O)C=C1CC[C@@H]1[C@@H]2[C@@H](O)C[C@@]2(C)[C@H]1CC[C@]2(O)C(=O)COC(=O)CCC(=O)O`, the Potency entry is “inactive”.

As for `COc1cc(OC)nc(O[C@H](C(=O)O)C(OC)(c2ccccc2)c2ccccc2)n1`, the Potency result was “inactive”.

Turning to `CCCc1ccc(OCC(=O)N2CCN(C(=O)COc3ccc(CCC)cc3OC)CC2)c(OC)c1`, the Potency entry is “inactive”.

Regarding `CC(=O)/C=C/C=C1/C2CCC(C2)C1(C)C` (stereo not given), the Potency result was “inactive”.

Turning to `CO/N=C(/C(=O)N[C@@H]1C(=O)N2C(C(=O)[O-])=C(C[n+]3ccn4ncccc43)CS[C@H]12)c1nsc(N)n1`, the Potency result is “inactive”.

Consider `CCOC(=O)C(=O)c1csc(NC=O)n1`, for which the Potency entry is “inactive”.

Turning to `CCOC(=O)c1cc(=O)c2c(OCC(COc3cccc4oc(C(=O)OCC)cc(=O)c34)OC(=O)[C@@H](N)CCCCN)cccc2o1`, the Potency entry is “inactive”.

With `Cc1cccc(C)c1NC(=O)c1cc(S(N)(=O)=O)c(Cl)cc1O`, the Potency entry is “inactive”.

For `CCCOc1ccc2c(c1)CC[C@@H]1[C@@H]2CC[C@]2(C)C(OC)CC[C@@H]12` (stereo not given in full), the Potency entry is “inactive”.

Regarding `CCOCCn1c(C2CCN(CCc3ccc(C(C)(C)C(=O)O)cc3)CC2)nc2ccccc21`, the Potency entry is “inactive”.

Take `OCCCc1ccccc1`: the Potency result is “inactive”.

Consider `OCCOCCN1CCN(C(c2ccccc2)c2ccc(Cl)cc2)CC1` (stereo not given), for which the Potency entry is “inactive”.

Regarding `Cc1ccc(Cl)c(OCC(O)CNC(C)(C)C)c1` (stereo not given), the Potency entry was “inactive”.

Consider `CN1CCN(N)CC1`, for which the Potency result was “inactive”.

Regarding `COc1ccccc1OCC1CNC(=O)O1` (stereo not given), the Potency entry was “inactive”.

For `C=C(C)C(=O)OCC(O)CO` (stereo not given), the Potency entry was “inactive”.
